Measured values published in PubChem BioAssay (NCATS).
Records with an inconclusive call do not appear. Active and inactive are the calls of the source. Calls follow the shape of the dose curve; as a rule, active = well fitted curve in the direction sought with a large enough effect; inconclusive = small, poorly fitted or top-dose-only effect, or another doubt; inactive = no such curve, though single readings can be large; an effect the other way counts as inactive or inconclusive.

Tests used:
[1] = molecular target: ATP-dependent 6-phosphofructokinase (Trypanosoma brucei brucei) (UniProt O15648); experiment: qHTS Assay to Find Inhibitors of T. brucei phosphofructokinase: hit validation (AID 492961)
Summary of the method: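 Percent activity derived from corrected luminescence, normalized between 0x and 1x enzyme controls, then fitted to concentration-response curves. Conditions: 1.25 nM PFK, 0.1 mM ATP, 0.5 mM F6P, 45 min RT.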

[2] = qHTS profiling for inhibitors of Plasmodium falciparum proliferation (AID 504749);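 as to activity, negative = inhibition: 0% = DMSO vehicle and full inhibition = artemisinin control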; as to all read-outs here: nearly all actives have a fitted effect of over 60% in size; details: P. falciparum in erythrocytes, SYBR Green DNA, 72 h; for activity, negative = inhibition: at 28.7 µM (top of the series)
Summary of the method: (§1)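 Quantitative HTS: compounds pinned into medium, infected erythrocytes added (0.3% parasitemia, 2.5% hematocrit), 72 h culture at 37 C under 5% CO2. Saponin/Triton lysis with SYBR Green I, overnight RT, then fluorescence read.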

AA1029 = experiment: as above; details: P. falciparum in erythrocytes, SYBR Green DNA, 72 h; series mostly up to 28.7 µM
Summary of the method: as §1

AS120 = experiment: as above; details: P. falciparum in erythrocytes, SYBR Green DNA, 72 h; series mostly up to 28.7 µM
Summary of the method: as §1

ATS189 = experiment: as above; details: P. falciparum in erythrocytes, SYBR Green DNA, 72 h; series mostly up to 28.7 µM
Summary of the method: as §1

CP185 = experiment: as above; details: P. falciparum in erythrocytes, SYBR Green DNA, 72 h; series mostly up to 28.7 µM
Summary of the method: as §1

CP217 = experiment: as above; details: P. falciparum in erythrocytes, SYBR Green DNA, 72 h; series mostly up to 28.7 µM
Summary of the method: as §1

CP238 = experiment: as above; details: P. falciparum in erythrocytes, SYBR Green DNA, 72 h; series mostly up to 28.7 µM
Summary of the method: as §1

CP252 = experiment: as above; details: P. falciparum in erythrocytes, SYBR Green DNA, 72 h; series mostly up to 28.7 µM
Summary of the method: as §1

CP262 = experiment: as above; details: P. falciparum in erythrocytes, SYBR Green DNA, 72 h; series mostly up to 28.7 µM
Summary of the method: as §1

CP265 = experiment: as above; details: P. falciparum in erythrocytes, SYBR Green DNA, 72 h; series mostly up to 28.7 µM
Summary of the method: as §1

CP286 = experiment: as above; details: P. falciparum in erythrocytes, SYBR Green DNA, 72 h; series mostly up to 28.7 µM
Summary of the method: as §1

Dd2 = experiment: as above; details: P. falciparum in erythrocytes, SYBR Green DNA, 72 h; series mostly up to 28.7 µM
Summary of the method: as §1

FAB9 = experiment: as above; details: P. falciparum in erythrocytes, SYBR Green DNA, 72 h; series mostly up to 28.7 µM
Summary of the method: as §1

N140 = experiment: as above; details: P. falciparum in erythrocytes, SYBR Green DNA, 72 h; series mostly up to 28.7 µM
Summary of the method: as §1

P94_40 = experiment: as above; details: P. falciparum in erythrocytes, SYBR Green DNA, 72 h; series mostly up to 28.7 µM
Summary of the method: as §1

TAB109 = experiment: as above; details: P. falciparum in erythrocytes, SYBR Green DNA, 72 h; series mostly up to 28.7 µM
Summary of the method: as §1

CP191 = experiment: as above; details: P. falciparum in erythrocytes, SYBR Green DNA, 72 h; series mostly up to 28.7 µM
Summary of the method: as §1

CP211 = experiment: as above; details: P. falciparum in erythrocytes, SYBR Green DNA, 72 h; series mostly up to 28.7 µM
Summary of the method: as §1

3D7 = experiment: as above; details: P. falciparum in erythrocytes, SYBR Green DNA, 72 h; series mostly up to 28.7 µM
Summary of the method: as §1
Potency is read from the fitted curve at half-maximal effect.

Sequence of ATP-dependent 6-phosphofructokinase (Trypanosoma brucei brucei) (O15648 whole entry, looked up): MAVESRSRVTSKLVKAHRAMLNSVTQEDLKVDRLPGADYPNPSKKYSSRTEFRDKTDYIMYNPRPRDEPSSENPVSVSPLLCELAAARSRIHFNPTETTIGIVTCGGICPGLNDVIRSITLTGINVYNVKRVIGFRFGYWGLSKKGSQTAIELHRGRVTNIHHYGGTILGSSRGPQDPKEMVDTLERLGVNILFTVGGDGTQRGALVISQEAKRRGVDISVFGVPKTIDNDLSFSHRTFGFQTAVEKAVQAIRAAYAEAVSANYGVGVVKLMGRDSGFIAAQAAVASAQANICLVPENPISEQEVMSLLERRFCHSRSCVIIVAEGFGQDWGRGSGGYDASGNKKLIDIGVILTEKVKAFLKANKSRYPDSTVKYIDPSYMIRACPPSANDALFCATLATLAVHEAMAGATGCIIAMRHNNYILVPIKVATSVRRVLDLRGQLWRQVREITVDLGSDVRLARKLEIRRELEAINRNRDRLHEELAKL

CN(C)CC[C@@](O)(c1ccccc1)c1ccccc1Cl
inactive: Potency [1] | activity, negative = inhibition ([2]; parasite line A) -12.9% | Potency (CP262) | Potency (FAB9)
active: Potency (AA1029) 4.47 µM | Potency (AS120) 8.91 µM | Potency (ATS189) 5.62 µM | Potency (CP185) 11.2 µM | Potency (CP217) 12.6 µM | Potency (CP238) 11.2 µM | Potency (CP252) 11.2 µM | Potency (CP265) 7.08 µM | Potency (CP286) 7.94 µM | Potency (Dd2) 2 µM | Potency (N140) 4.47 µM | Potency (P94_40) 6.31 µM | Potency (TAB109) 7.08 µM

C=C1C(n2cnc3c(=O)[nH]c(N)nc32)C[C@H](O)[C@H]1CO (stereo not given in full)
inactive: Potency [1] | activity, negative = inhibition ([2]; parasite line A) 9.61% | activity, negative = inhibition ([2]; parasite line B) -7.65% | Potency (AA1029) | Potency (AS120) | Potency (ATS189) | Potency (CP191) | Potency (CP211) | Potency (CP217) | Potency (CP238) | Potency (CP252) | Potency (CP265) | Potency (Dd2) | Potency (FAB9) | Potency (N140) | Potency (P94_40)

NC(C(=O)O)C(O)c1ccc(O)c(O)c1 (stereo not given)
active: Potency [1] 4.47 µM | Potency ([2]; parasite line A) 14.1 µM | Potency (3D7) 8.91 µM | Potency (N140) 12.6 µM

CC1CCC(O)C/C1=C\C=C1/CCCC2(C)C1CCC2C(C)/C=C/C(C)C(C)C (stereo not given)
inactive: Potency [1] | activity, negative = inhibition ([2]; parasite line A) -1.73% | activity, negative = inhibition ([2]; parasite line B) -28.9% | Potency (AA1029) | Potency (AS120) | Potency (ATS189) | Potency (CP185) | Potency (CP191) | Potency (CP211) | Potency (CP217) | Potency (CP238) | Potency (CP252) | Potency (CP262) | Potency (CP265) | Potency (CP286) | Potency (Dd2) | Potency (FAB9) | Potency (TAB109)

Cc1c(C)c2c(c(C)c1O)CCC(C)(CCCC(C)CCCC(C)CCCC(C)C)O2 (stereo not given)
inactive: Potency [1] | activity, negative = inhibition ([2]; parasite line A) 15.7% | activity, negative = inhibition ([2]; parasite line B) 8.58% | Potency (3D7) | Potency (AA1029) | Potency (AS120) | Potency (ATS189) | Potency (CP185) | Potency (CP191) | Potency (CP211) | Potency (CP217) | Potency (CP238) | Potency (CP252) | Potency (CP262) | Potency (CP265) | Potency (CP286) | Potency (FAB9) | Potency (N140) | Potency (P94_40) | Potency (TAB109)

CC(=O)O[C@]1(C(C)=O)CCC2C3CCC4=CC(=O)CCC4(C)C3(F)C(O)CC21C (stereo not given in full)
inactive: Potency [1] | activity, negative = inhibition ([2]; parasite line A) 7.47% | activity, negative = inhibition ([2]; parasite line B) -19% | Potency (3D7) | Potency (AA1029) | Potency (AS120) | Potency (ATS189) | Potency (CP185) | Potency (CP191) | Potency (CP211) | Potency (CP217) | Potency (CP238) | Potency (CP252) | Potency (CP262) | Potency (CP265) | Potency (CP286) | Potency (Dd2) | Potency (FAB9) | Potency (N140) | Potency (P94_40) | Potency (TAB109)

C[C@]12CC[C@@H]3c4ccc(O)cc4CC[C@H]3[C@@H]1CCC2OC(=O)CCC1CCCC1 (stereo not given in full)
inactive: Potency [1] | activity, negative = inhibition ([2]; parasite line A) -2.55% | activity, negative = inhibition ([2]; parasite line B) -17% | Potency (AA1029) | Potency (AS120) | Potency (ATS189) | Potency (CP185) | Potency (CP191) | Potency (CP211) | Potency (CP217) | Potency (CP238) | Potency (CP252) | Potency (CP262) | Potency (CP265) | Potency (FAB9) | Potency (N140) | Potency (P94_40) | Potency (TAB109)

COC(=O)C1C2CC3c4[nH]c5cc(OC)ccc5c4CCN3CC2CC(OC)C1OC (stereo not given)
inactive: Potency [1] | activity, negative = inhibition ([2]; parasite line A) 2.01% | activity, negative = inhibition ([2]; parasite line B) -6.18% | Potency (3D7) | Potency (AA1029) | Potency (AS120) | Potency (ATS189) | Potency (CP185) | Potency (CP191) | Potency (CP211) | Potency (CP217) | Potency (CP238) | Potency (CP252) | Potency (CP262) | Potency (CP265) | Potency (CP286) | Potency (Dd2) | Potency (FAB9) | Potency (N140) | Potency (P94_40) | Potency (TAB109)

C=C(CC[C@@H](C)[C@H]1CCC2[C@]1(C)CC[C@]13C[C@@]14CCC(OC(=O)/C=C/c1ccc(O)c(OC)c1)C(C)(C)[C@@H]4CC[C@@]23C)C(C)C (stereo not given in full)
inactive: Potency [1] | activity, negative = inhibition ([2]; parasite line A) 3.06% | activity, negative = inhibition ([2]; parasite line B) 1.72% | Potency (3D7) | Potency (AA1029) | Potency (AS120) | Potency (ATS189) | Potency (CP185) | Potency (CP191) | Potency (CP211) | Potency (CP217) | Potency (CP238) | Potency (CP252) | Potency (CP262) | Potency (CP265) | Potency (CP286) | Potency (Dd2) | Potency (FAB9) | Potency (N140) | Potency (P94_40) | Potency (TAB109)

O=C(O)C[CH2][Ge](=[O])[O][Ge](=[O])[CH2]CC(=O)O
inactive: Potency [1] | activity, negative = inhibition ([2]; parasite line A) 10.2% | Potency (AA1029) | Potency (AS120) | Potency (ATS189) | Potency (CP185) | Potency (CP191) | Potency (CP211) | Potency (CP217) | Potency (CP238) | Potency (CP252) | Potency (CP262) | Potency (CP265) | Potency (CP286) | Potency (Dd2) | Potency (FAB9) | Potency (N140) | Potency (P94_40) | Potency (TAB109)
